hgDAF-12 ag = hgDAF-12 agonism, primary luciferase screen | HEK293 GAL4-hgDAF12 UAS-luciferase reporter, agonist luminescence; normalized to butyrate control | activation, % at 6.8 µM | 370,000 compounds, 1.8% hits;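 active = activation above a cutoff set at the mean of all screened compounds plus 3 SD, cut at about 10% in these data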;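 note: 0% = DMSO wells and 100% = sodium butyrate wells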
ssDAF12 agonist = activates DAF-12 receptor from parasite S. stercoralis; AID 652126; activation, % at 6.8 µM; HEK293 ssDAF-12/GRIP1 lit1-tk-luc reporter, luminescence; % of 3 µM dafachronic acid response; 370,000 compounds, 1% hits;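 active = activation above the mean over all tested compounds plus 3 SD, cut at about 0.9% in these data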;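 note: 0% = DMSO-only wells and 100% = 3 µM delta7-dafachronic acid wells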
DAX1 inh-1 = inhibitors of human orphan nuclear receptor DAX1 (NR0B1) | AID 504766 | inhibition, % at 6.75 µM | 340,000 compounds, 0.99% hits | HEK293 Gal4-DAX1 luciferase reporter, luminescence | P51843;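 active = inhibition above the mean over all tested compounds plus 3 SD, cut at about 4.2% in these data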;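 note: 0% = DAX1-transfected cells with DMSO and 100% = empty-vector control cells with DMSO; inhibition shows as a rise in luminescence from relieved DAX1 repression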
DAX1 inh-2 = inhibitors of DAX1 repression of SF-1 activated StAR promoter; AID 652010; 370,000 compounds, 1.1% hits; HEK293T StAR-luciferase reporter, SF-1/DAX-1 repression relief; inhibition, % at 6.8 µM;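 active = inhibition above the mean over all tested compounds plus 3 SD, cut at about 3.6% in these data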;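 note: 0% = DAX-1 cells with DMSO and 100% = cells lacking DAX-1 with DMSO; higher inhibition means more luminescence from relief of DAX-1 repression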
hcDAF12 agonist = H. contortus DAF-12 activation, primary screen; HEK293 hcDAF-12 lit1-tk-luc reporter, luminescence; 0% DMSO, 100% Δ7-dafachronic acid; activation, % at 6.8 µM; 370,000 compounds, 1.4% hits;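 active = activation above the mean of all tested compounds plus 3 SD, cut at about 5.5% in these data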;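 note: 100% = response to 3 µM Δ7-dafachronic acid high control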
Wee1 stabilizer = inhibitors of human Wee1 degradation; HeLa Luc-Wee1K328M stability, luciferase luminescence; 100% = proteasome inhibitor MG132 effect; reporter increase, % at 5 µM; 220,000 compounds, 1.2% hits;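 active = activation above the mean of all tested compounds plus 3 SD, set per screening run, cut at about 8.8% in these data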;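 note: cells exposed to compound for 20 h before luminescence read; 0% = DMSO alone and 100% = MG132 at 30 µM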
Target sequence (P30291 whole entry K328M): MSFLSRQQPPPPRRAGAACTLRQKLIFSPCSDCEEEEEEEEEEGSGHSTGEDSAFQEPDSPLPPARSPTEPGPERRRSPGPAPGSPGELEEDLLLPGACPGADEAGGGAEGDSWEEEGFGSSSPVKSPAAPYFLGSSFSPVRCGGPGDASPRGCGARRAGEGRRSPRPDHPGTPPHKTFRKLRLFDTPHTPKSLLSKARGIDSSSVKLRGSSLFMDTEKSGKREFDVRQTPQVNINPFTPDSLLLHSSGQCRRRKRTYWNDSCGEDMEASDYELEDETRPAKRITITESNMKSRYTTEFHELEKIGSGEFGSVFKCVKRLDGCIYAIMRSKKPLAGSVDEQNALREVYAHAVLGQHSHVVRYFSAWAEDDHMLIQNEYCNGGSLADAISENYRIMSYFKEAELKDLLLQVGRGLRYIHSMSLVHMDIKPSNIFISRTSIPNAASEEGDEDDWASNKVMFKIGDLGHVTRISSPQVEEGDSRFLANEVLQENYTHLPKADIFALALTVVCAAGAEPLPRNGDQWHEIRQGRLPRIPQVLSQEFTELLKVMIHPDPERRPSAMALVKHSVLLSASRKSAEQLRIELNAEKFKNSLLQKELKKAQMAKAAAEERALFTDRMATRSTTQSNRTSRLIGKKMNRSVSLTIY
LXR ag = LXR-beta agonism as hcDAF-12 counter-screen; HEK293 Gal4-LXR tk-luc reporter, luminescence, 24 h; normalized: DMSO 0%, positive control 100%; 3,400 tested, under 10 active; shares compounds with hcDAF12 agonist; activation, % at 6.8 µM;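 active = mean percent activation of the reporter above a cutoff set as the average over tested compounds plus their standard deviation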
hcDAF12 ag = hcDAF-12 agonism, confirmation assay; HEK293 hcDAF-12 lit1-tk-luc reporter, luminescence; % of Δ7-dafachronic acid response; 3,400 compounds, 61% hits; AID 743032; activation, % at 6.8 µM; shares compounds with hcDAF12 agonist;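 active = mean activation across triplicate tests above the threshold derived from the earlier primary screen, cut at about 5.5% in these data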;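 note: 0% = DMSO only wells and 100% = 3 µM Δ7-dafachronic acid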
Starred values were filed as active, the others as inactive; . = not tested or not shown. Compounds with a hit are over-represented: about 4.6% of the library has one in this group of screens.

SMILES | hgDAF-12 ag | ssDAF12 agonist | DAX1 inh-1 | DAX1 inh-2 | hcDAF12 agonist | Wee1 stabilizer | LXR ag | hcDAF12 ag
O=C(O)c1ccccc1C=NNc1ccc([N+](=O)[O-])cn1 | 0.6 | -0.7 | -0.1 | -0.7 | 2.4 | . | . | .
CCOc1ccc(NC(=O)C(C)Oc2ccccc2C(=O)Nc2ccc(C)c(Cl)c2)cc1 (centres undefined) | 8.1 | 0.7 | -0.1 | 0.2 | 7.0* | 3.7 | 0.0 | 7.4*
COC(=O)c1ccc2nc(-c3ccc(C)cc3)c(Cc3ccccc3OC)n2c1 | 0.0 | -0.8 | . | 0.8 | 1.0 | . | . | .
O=C(Nc1ccccc1)C1CCOC1=O (centres undefined) | -1.6 | -0.9 | . | -0.8 | -1.2 | . | . | .
CCC1CCCCN1CCCNC(=O)c1ccc2c(c1)NC(=O)CN2C (centres undefined) | -0.4 | -0.8 | 0.8 | -0.6 | 8.8* | . | -0.3 | -1.2
O=C(O)c1ccc(-c2noc(-c3ccccc3Cl)n2)cc1 | 9.0 | 0.6 | -2.0 | 2.6 | 8.2* | . | 1.4 | 9.9*
CCC(=O)Nc1cc2nn(-c3ccccc3)nc2cc1Cl | 7.9 | 0.3 | 0.8 | 1.5 | 7.3* | 6.7 | 1.7 | 13.2*
CC(=O)c1c(C)[nH]c(C(=O)Nc2ccccc2C)c1C | 2.6 | -0.7 | . | . | 4.8 | . | . | .
CC1(C(=O)NS(=O)(=O)c2ccc(Cl)s2)CCN1C(=O)CCc1ccccc1 (centres undefined) | 2.1 | -0.6 | . | 1.1 | 1.1 | . | . | .
O=C1C=C(Nc2ccccc2)C(=O)c2ccccc21 | 8.4 | 0.1 | -1.4 | 0.1 | 7.6* | 4.7 | 1.5 | 7.0*
c1ccc2c(c1)ncn2-c1cncnc1 | 6.0 | -0.6 | . | 1.2 | 1.2 | . | . | .
Oc1ccccc1-c1cc(-c2ccc(F)cc2)n[nH]1 | 21.8* | 4.3* | 10.9* | 2.6 | 18.6* | . | 2.0 | 18.9*
CC(NC(=O)c1ccc(Cl)c(S(=O)(=O)NC2CC2)c1)c1ccco1 (centres undefined) | -1.6 | -1.2 | -0.3 | 0.8 | 0.1 | . | . | .
CC1(c2ccc(OC(F)F)cc2)NC(=O)N(CC(=O)Nc2ccccc2)C1=O (centres undefined) | 1.7 | -0.5 | -0.2 | 0.6 | 1.0 | . | . | .
CCOC(=O)c1sc(=NC(=O)c2ccc(Cl)s2)n(C)c1C | 8.4 | 0.5 | 2.5 | 2.0 | 6.7* | 0.8 | 1.5 | 15.2*
COc1cc(NC(=O)C2CCCN(S(=O)(=O)c3ccccc3)C2)cc(OC)c1 (centres undefined) | -4.2 | -1.6 | . | -1.1 | -5.4 | . | . | .
Cc1ccc(Nc2nc3ccccc3o2)cc1F | 11.8* | 0.6 | 2.2 | 4.0* | 7.3* | -1.4 | 0.7 | 5.2
COc1ccc(-c2oc(=O)c3cc(OC)c(OC)cc3c2C#C[C@]2(O)CC[C@H]3[C@@H]4CCc5cc(OC)ccc5[C@H]4CC[C@@]32C)cc1 | -0.2 | -1.1 | -0.1 | -0.1 | -1.3 | . | . | .
CC(C)Cn1nc(C(=O)Nc2nnc(C3CC3)s2)c2ccccc2c1=O | 3.3 | -1.4 | -0.9 | 0.6 | -2.2 | . | . | .
CCCCn1c(O)c2n(c1=O)Cc1ccccc1N=C2c1ccc(C)cc1 | 0.3 | 0.1 | . | 0.7 | 7.3* | . | -0.1 | 3.5
COc1ccc(N=CC2=C(O)c3ccccc3C2=O)c(OC)c1 | 9.5 | 1.6* | 2.3 | 2.3 | 12.1* | -0.1 | 0.5 | 6.8*
COCCNC(=O)c1cc2c(-c3ccc(Cl)cc3)nn(C)c2s1 | 2.7 | -0.6 | 0.0 | -0.8 | 6.8* | -1.9 | 0.0 | 3.3
Cc1ccc(-c2nnn3c2nc(NC(C)C)c2ccccc23)cc1 | 5.1 | 0.3 | 0.4 | 0.6 | 6.8* | . | -0.2 | 1.5
Fc1ccc(C2=CC(c3cccs3)n3nnnc3N2)cc1 (centres undefined) | 4.2 | -0.6 | 3.3 | 0.0 | 3.4 | 0.9 | . | .
CCOC(=O)c1[nH]c2ccccc2c1NC(=S)Nc1ccccc1C | 6.1 | 1.1* | 1.9 | 2.9 | 10.1* | 1.7 | -0.1 | 6.6*
c1ccc(SCc2nc(-c3cccnc3)no2)cc1 | 8.4 | 0.5 | 2.4 | 0.3 | 7.3* | -1.3 | 1.6 | 5.8*
